# “And” between values parts separate entries of the source, which are not always exact repeats. Equal values may be shown once. Screen size: about 52,000 compounds; about 4,300 (8.3%) were called active. Rule as the data show it: active = survival mostly below about 52% (no sharp cut-off); inactive = mostly above about 56%. The full list was thinned out, with actives kept by preference. Some structures have more than one record in an assay (separate samples or runs), and their calls can disagree.
# Test system: DeltatarO mutant
# Assay: growth inhibition of S. aureus wild type versus tarO mutant, primary screen, teichoic acid synthesis inhibitors, RN4220, OD600 (AID 463173)
# Conditions: OD600, 18 h, stronger effect = lower value, screened at 18.75 µg/mL (by protocol)
row,SMILES,survival
1,COC(=O)c1ccccc1NC(=O)Cn1c(CCC(=O)O)ccc1-c1ccc(C)cc1,45% (active)
2,Cn1c(=O)c2cc(C(=O)N3CCN(c4ccc(Cl)cc4)CC3)sc2c2ccccc21,56% (active)
3,Brc1cccc(-c2nnn3c2nc(N2CCCCC2)c2ccccc23)c1,62% (inactive)
4,COc1ccccc1NC(=O)CSc1nnc(NC(=O)Nc2ccc(C)cc2)s1,58% (inactive)
5,Cc1ccc(NC(=O)CCCn2c(=O)c3cccn3c3ccccc32)c(Cl)c1,51% (inactive)
6,COc1ccc(NC(=O)Cn2c(=O)oc3cc(S(=O)(=O)N4CCCCC4C)ccc32)cc1 (stereo not given),47% (active)
7,O=S(=O)(c1ccccc1)N1CCC(O)(c2ccccc2)C2CCCCC21 (stereo not given),73% (inactive)
8,COc1ccc(CNC(=O)c2cc3cccc4c3n2CC(C)S4)c(OC)c1 (stereo not given),122% (inactive)
9,COc1ccc(CNC(=O)C(=O)NCC(c2cccs2)S(=O)(=O)c2cccs2)cc1 (stereo not given),89% (inactive)
10,CCCCNc1nc2c(-c3cccc(C)c3)nnn2c2ccccc12,98% (inactive)
11,CCOc1ccc(OCC)c(NS(=O)(=O)c2ccc3[nH]c(=O)ccc3c2)c1,8% (active)
12,Cc1nc2nc(SCc3c(F)cccc3Cl)nn2c(C)c1Cc1ccccc1,66% (inactive)
13,Cc1c(C(=O)NCc2cccc(Cl)c2)sc2ncnc(N(C)C3CCCCC3)c12,101% (inactive)
14,CCOC(=O)c1c(NC(=O)CS(=O)(=O)c2ccc(C)cc2)sc2c1CCCCC2,66% (inactive)
15,CC(C)c1ccc(N2C(=O)N(Cc3ccccc3Cl)c3ccccc3S2(=O)=O)cc1,86% (inactive)
16,COc1ccccc1-c1nnc(C2CCN(C(=O)c3ccc(C)cc3)CC2)o1,91% (inactive)
17,CCCCN1CCc2nc(Nc3ccc(OC)cc3OC)ncc2C1,77% (inactive)
18,CCCCNS(=O)(=O)c1ccc(NC(=O)c2c(-c3ccccc3)noc2C)cc1,101% (inactive)
19,O=C(c1cc2ccccc2oc1=O)N(Cc1ccc(F)cc1)Cc1ccco1,41% (active)
20,CCc1cccc(NC(=O)Cn2c(=O)n(-c3ccccc3C)c(=O)c3c2c2cc(C)ccc2n3C)c1,85% (inactive)

row,SMILES,survival
1,Cc1ccccc1S(=O)(=O)Cc1ccc(C(=O)NCCc2ccccc2)o1,76% (inactive)
2,O=C(Cc1ccccc1)N=Nc1c(O)[nH]c2ccccc12,91% (inactive)
3,COc1ccccc1CNc1ccc(-c2nc(-c3ccco3)no2)cc1[N+](=O)[O-],45% (inactive)
4,Cn1c(=O)c2c(nc(NCCc3ccccc3)n2Cc2cccc(Br)c2)n(C)c1=O,50% (inactive)
5,Cc1ccc(CN2C(=O)C(=O)c3cc(Br)cc(C)c32)cc1,31% (active)
6,CCc1ccccc1NC(=O)Cn1nnc(C(=O)NCc2ccco2)c1N,93% (inactive)
7,COc1ccccc1CNC(=O)c1ccc(-c2nc(CS(=O)(=O)c3ccc(C)cc3)c(C)o2)cc1,73% (inactive)
8,COc1ccc(-c2noc(-c3ccc(NC4CCCCC4)c([N+](=O)[O-])c3)n2)cc1OC,68% (inactive)
9,COC(=O)c1ccccc1NC(=O)c1ccc2c(c1)CCN2S(=O)(=O)c1ccc(Cl)cc1,69% (inactive)
10,CSc1nc2sc3c(c2c(=O)n1Cc1ccccc1)CCC(C(C)(C)C)C3 (stereo not given),114% (inactive)
11,O=C(CN1N=C(c2ccc(Cl)cc2)CCC1=O)NCCc1ccc(Cl)cc1,94% (inactive)
12,OC1(C#CCN2CCCCCC2)CCCCC1,93% (inactive)
13,COc1cccc(N=Nc2c(O)[nH]c(=O)[nH]c2=O)c1,101% (inactive)
14,Cc1cc(=O)n(Cc2ccc(F)cc2Cl)c2c1c(C)nn2-c1ccccc1,96% (inactive)
15,COc1ccc(CC(=O)Nc2ccc3nc(N4CCCCC4)cc(C)c3c2)cc1,51% (active)
16,Cc1cc(C)c(Nc2nn3c(=O)c4cc5c(cc4nc3s2)OCO5)c(C)c1,51% (inactive)
17,Cc1ccc(-c2nc(C)c(CCNC(=O)C(=O)Nc3ccc(C)c(Cl)c3)s2)cc1,74% (inactive)
18,CCOC(=O)Cn1c(=O)n(C2CCCCC2)c2nc(-c3ccc(C(C)C)cc3)nc(C(N)=O)c21,61% (inactive)
19,COc1ccc(Br)cc1CNC(=O)c1cc2c(=O)n(C)c3ccccc3c2s1,94% (inactive)
20,Cc1ccc(CNC(C)c2ccccc2)s1 (stereo not given),75% (inactive)

row,SMILES,survival
1,Cc1cc(C)cc(Nc2ncnc3onc(-c4ccc(F)cc4)c23)c1,84% (inactive)
2,Nc1ccc2oc(-c3ccccc3Br)nc2c1,87% (inactive) and 39% (active)
3,Cc1ccc(-c2ccc(CCC(=O)O)n2-c2cccc(C)c2C)cc1,34% (active)
4,O=C(NCCC1=CCCCC1)c1ccc2c(c1)N(Cc1ccc(Cl)cc1)C(=O)c1ccccc1S2=O (stereo not given),63% (inactive)
5,COc1ccc2c(C)c(CCC(=O)NCCc3ccc(OC)c(OC)c3)c(=O)oc2c1,88% (inactive)
6,CCCCCCC1CCC(C(=O)NC(C(=O)O)C(C)C)CC1 (stereo not given),49% (inactive)
7,CCOC(=O)c1c(Nc2cccc(C(=O)OC)c2)nnc(-c2ccccc2)c1-c1ccccc1,16% (active)
8,CCn1c(C(=O)Nc2cc(C)cc(C)c2)cc2sc(Cl)cc21,109% (inactive)
9,O=S(=O)(NCC(c1cccs1)S(=O)(=O)c1ccccc1)c1ccccc1 (stereo not given),115% (inactive)
10,CCSc1nnc2n(-c3ccccc3)c(=O)c3c4c(sc3n12)CCCC4,95% (inactive)
11,CC(=O)c1cc(-c2ccc(F)cc2)n(CC(=O)NC2CCC(C)CC2)c1C (stereo not given),67% (inactive)
12,CC(CNC(=O)CCCn1c(=O)c2cccn2c2ccccc21)c1ccccc1 (stereo not given),47% (inactive)
13,Oc1ccc(N=Cc2ccccc2O)cc1,109% (inactive)
14,COc1ccc(Cc2nnc(C(=O)NCCCN3CCN(c4ccccc4F)CC3)o2)cc1OC,78% (inactive)
15,CC1=C(C(=O)OC2CCCCCC2)C(c2c(F)cccc2Cl)CC(=O)N1 (stereo not given),57% (inactive)
16,CCOC(=O)c1cc2c(=O)n3ccccc3nc2n(CC(C)C)c1=NC(=O)C(C)Oc1ccccc1 (stereo not given),165% (inactive)
17,Cc1ccc(CNC(=O)Cc2c(C(=O)O)c(C)cn2C)cc1,89% (inactive)
18,CC1=C(C(=O)Nc2ccccc2C)C(c2ccccc2O)NC(=S)N1 (stereo not given),103% (inactive)
19,COc1cc2nc(SCc3ccc(C)cc3)n3nc(CCn4nc(C)cc4C)nc3c2cc1OC,58% (inactive)
20,CS(=O)(=O)N1CCc2cc(C(=O)Nc3ccc(Cl)c(C(F)(F)F)c3)ccc21,33% (active)

# Source: PubChem BioAssay AID463173 (ICCB-Longwood Screening Facility, Harvard Medical School, 2010)
